The values below come from paper PMC7862700, “An all-to-all approach to the identification of sequence-specific readers for epigenetic DNA modifications on cytosine”.

What all share (assay): DAPPL (digital affinity profiling via proximity ligation, sequencing); 10 mM Tris-HCl pH 7.5, 50 mM NaCl, 1 mM DTT, 4% glycerol, room temperature, 30 min; GST-TFs on glutathione beads, 16-mer random dsDNA library, 0.1% formaldehyde crosslink after washing; high values mean tight binding
Conditions in all cases: protein: recombinant; tags: N-terminal GST; dsDNA, one strand shown

The target in assay [1] is T1, FLI1 (Homo sapiens, UniProt Q01543 1-452).
T1 sequence: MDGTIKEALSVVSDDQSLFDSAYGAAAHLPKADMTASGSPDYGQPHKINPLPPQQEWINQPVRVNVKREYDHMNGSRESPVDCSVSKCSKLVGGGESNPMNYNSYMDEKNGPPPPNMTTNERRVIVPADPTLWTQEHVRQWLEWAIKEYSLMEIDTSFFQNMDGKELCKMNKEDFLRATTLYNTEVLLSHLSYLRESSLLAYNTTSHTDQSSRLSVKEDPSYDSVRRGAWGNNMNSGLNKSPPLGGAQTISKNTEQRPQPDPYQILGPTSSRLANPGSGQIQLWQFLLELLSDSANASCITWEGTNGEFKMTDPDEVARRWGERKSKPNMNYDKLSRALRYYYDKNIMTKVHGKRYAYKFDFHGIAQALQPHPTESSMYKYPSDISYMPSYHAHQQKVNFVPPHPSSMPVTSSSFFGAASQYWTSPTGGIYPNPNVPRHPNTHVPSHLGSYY
The essentials:
(§1)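 Human transcription factors fused to GST were expressed in yeast, captured on glutathione beads, given DNA barcodes and pooled with a GST-only negative control. Pools were incubated with 200 nmole of a 16-mer random double-stranded DNA library in Tris/NaCl/DTT/glycerol buffer at room temperature for 30 min. They were then washed, crosslinked with 0.1% formaldehyde, proximity-ligated (BsaI/T4 ligase, 1 h, 37 °C), PCR-amplified and sequenced on an Illumina NextSeq500. Binding signal is each 6-mer's read frequency for a factor divided by its frequency for the GST control.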

In assay [2] the target is T2, ELK1 (Homo sapiens, UniProt P19419 1-428).
T2 sequence: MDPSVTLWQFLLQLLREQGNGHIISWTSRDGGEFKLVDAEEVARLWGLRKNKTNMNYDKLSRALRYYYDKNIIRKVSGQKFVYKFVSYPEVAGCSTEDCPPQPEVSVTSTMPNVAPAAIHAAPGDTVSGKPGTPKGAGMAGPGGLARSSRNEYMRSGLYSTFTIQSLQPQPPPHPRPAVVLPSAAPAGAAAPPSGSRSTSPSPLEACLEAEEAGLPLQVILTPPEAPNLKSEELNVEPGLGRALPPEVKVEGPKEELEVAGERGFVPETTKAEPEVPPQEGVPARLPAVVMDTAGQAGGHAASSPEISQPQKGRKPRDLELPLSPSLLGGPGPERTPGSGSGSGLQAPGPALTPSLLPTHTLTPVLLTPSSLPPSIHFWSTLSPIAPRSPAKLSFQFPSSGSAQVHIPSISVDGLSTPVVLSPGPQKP
The essentials: as §1

Assay [3] concerns the target T3, ERG (Homo sapiens, UniProt P11308 1-479).
T3 sequence: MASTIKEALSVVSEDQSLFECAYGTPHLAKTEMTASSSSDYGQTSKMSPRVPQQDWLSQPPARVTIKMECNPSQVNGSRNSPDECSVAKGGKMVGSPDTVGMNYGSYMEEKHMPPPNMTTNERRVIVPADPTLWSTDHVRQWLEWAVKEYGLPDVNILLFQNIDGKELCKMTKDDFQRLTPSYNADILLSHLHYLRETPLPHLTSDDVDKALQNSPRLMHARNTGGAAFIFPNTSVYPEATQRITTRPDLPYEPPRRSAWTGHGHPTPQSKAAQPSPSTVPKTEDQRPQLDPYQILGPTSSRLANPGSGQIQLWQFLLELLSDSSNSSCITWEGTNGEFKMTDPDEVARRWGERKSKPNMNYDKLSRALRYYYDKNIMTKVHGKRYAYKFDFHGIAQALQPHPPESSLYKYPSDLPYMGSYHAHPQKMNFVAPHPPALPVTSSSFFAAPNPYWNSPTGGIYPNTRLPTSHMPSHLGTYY
The procedure, abridged:
as §1

In assay [4] the target is SPIB (Homo sapiens, UniProt Q01892 1-262). The procedure, abridged:
as §1

Assay [5] addresses T4, SPIC (Homo sapiens, UniProt Q8N5J4 1-248).
T4 sequence: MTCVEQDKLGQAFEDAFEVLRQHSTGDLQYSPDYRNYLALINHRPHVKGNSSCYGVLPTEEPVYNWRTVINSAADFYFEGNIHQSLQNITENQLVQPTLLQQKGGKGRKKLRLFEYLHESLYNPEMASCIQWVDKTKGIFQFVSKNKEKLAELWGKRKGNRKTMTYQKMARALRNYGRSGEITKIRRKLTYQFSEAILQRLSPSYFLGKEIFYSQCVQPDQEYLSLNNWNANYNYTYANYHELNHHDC
The procedure, abridged: as §1

Assay [6] concerns the target T5, ETV7 (Homo sapiens, UniProt Q9Y603 1-341).
T5 sequence: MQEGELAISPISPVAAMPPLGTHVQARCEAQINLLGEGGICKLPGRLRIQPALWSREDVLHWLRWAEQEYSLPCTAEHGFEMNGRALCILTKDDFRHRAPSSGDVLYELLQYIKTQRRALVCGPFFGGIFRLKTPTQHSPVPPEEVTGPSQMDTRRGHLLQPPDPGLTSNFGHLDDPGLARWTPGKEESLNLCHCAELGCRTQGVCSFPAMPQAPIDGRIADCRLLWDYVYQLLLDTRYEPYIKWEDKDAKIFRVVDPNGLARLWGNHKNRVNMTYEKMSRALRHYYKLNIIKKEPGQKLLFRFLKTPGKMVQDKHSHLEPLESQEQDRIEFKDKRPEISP
The procedure, abridged: as §1

Assay [7] has as its target T6, ETV3 (Homo sapiens, UniProt P41162-2 1-143).
T6 sequence: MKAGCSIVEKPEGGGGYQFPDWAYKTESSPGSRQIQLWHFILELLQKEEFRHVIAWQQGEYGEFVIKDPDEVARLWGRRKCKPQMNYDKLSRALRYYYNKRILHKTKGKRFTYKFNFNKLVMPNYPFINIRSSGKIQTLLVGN
The essentials: as §1

Assay [8] concerns the target T7, GABPA (Homo sapiens, UniProt Q06546 1-454).
T7 sequence: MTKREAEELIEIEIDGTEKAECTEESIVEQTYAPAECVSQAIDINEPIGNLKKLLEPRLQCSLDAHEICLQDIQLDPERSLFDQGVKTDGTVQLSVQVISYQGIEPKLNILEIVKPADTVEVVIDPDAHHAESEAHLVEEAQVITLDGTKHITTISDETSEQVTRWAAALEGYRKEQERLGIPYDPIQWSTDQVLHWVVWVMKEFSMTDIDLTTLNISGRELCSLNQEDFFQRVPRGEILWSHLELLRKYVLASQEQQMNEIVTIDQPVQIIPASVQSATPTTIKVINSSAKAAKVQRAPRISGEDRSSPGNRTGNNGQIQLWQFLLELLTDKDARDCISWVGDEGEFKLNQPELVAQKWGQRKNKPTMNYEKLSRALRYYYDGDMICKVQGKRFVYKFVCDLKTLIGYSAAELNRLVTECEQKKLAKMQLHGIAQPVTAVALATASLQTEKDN
The essentials:
as §1

The target in assay [9] is T8, EHF (Homo sapiens, UniProt Q9NZC4 1-300).
T8 sequence: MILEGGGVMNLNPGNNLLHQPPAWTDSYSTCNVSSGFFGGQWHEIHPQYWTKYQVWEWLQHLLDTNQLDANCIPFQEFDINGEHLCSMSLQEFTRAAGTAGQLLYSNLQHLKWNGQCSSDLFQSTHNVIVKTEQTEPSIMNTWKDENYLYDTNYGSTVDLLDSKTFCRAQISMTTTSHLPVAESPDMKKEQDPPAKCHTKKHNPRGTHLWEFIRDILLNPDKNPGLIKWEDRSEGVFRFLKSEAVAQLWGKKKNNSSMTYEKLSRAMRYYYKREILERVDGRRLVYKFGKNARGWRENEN
The essentials: as §1

The target of assay [10] is T9, ELK3 (Homo sapiens, UniProt P41970 1-407).
T9 sequence: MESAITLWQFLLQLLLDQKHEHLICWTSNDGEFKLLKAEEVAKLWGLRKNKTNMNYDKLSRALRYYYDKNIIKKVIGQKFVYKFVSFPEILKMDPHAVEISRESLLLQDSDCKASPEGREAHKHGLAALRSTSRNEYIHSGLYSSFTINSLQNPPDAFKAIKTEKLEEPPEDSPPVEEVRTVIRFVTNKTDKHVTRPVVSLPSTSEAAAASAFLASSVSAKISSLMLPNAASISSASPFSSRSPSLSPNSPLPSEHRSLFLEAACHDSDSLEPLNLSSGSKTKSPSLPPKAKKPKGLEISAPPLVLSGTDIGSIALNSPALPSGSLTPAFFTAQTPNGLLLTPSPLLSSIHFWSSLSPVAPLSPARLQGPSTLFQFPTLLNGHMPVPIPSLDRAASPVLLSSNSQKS
The essentials: as §1

In assay [11] the target is ELF4 (Homo sapiens, UniProt Q99607 1-663). The procedure, abridged:
as §1

Assay [12] has as its target T10, ELF3 (Homo sapiens, UniProt P78545 1-371).
T10 sequence: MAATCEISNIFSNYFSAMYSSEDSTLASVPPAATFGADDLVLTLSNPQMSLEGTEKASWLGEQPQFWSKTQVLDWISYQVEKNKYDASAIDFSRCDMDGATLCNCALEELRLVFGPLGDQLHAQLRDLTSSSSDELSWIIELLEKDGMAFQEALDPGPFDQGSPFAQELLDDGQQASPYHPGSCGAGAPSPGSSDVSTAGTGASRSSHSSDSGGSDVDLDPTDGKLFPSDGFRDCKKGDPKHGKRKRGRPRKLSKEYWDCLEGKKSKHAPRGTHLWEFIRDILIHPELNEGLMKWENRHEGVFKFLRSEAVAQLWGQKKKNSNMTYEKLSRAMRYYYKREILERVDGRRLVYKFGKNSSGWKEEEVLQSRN
The procedure, abridged: as §1

Assay [13] addresses ETV1 (Homo sapiens, UniProt P50549 1-477). The procedure, abridged: as §1
For assay [14], the target named is T11, ETV3L (Homo sapiens, UniProt Q6ZN32 1-361).
T11 sequence: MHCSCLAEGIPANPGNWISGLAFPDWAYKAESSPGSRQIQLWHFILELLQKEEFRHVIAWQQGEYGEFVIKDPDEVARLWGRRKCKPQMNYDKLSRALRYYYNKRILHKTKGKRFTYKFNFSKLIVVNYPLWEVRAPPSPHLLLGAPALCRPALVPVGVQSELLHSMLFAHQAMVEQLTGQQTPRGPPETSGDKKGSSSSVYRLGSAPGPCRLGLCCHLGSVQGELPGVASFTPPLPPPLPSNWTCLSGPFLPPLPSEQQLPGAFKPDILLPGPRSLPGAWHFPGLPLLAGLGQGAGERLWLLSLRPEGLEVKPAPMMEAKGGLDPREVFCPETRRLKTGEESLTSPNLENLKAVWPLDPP
The essentials: as §1

Assay [15] deals with ETV6 (Homo sapiens, UniProt P41212 1-452). The essentials:
as §1

Chain of ETV6 (P41212 whole entry): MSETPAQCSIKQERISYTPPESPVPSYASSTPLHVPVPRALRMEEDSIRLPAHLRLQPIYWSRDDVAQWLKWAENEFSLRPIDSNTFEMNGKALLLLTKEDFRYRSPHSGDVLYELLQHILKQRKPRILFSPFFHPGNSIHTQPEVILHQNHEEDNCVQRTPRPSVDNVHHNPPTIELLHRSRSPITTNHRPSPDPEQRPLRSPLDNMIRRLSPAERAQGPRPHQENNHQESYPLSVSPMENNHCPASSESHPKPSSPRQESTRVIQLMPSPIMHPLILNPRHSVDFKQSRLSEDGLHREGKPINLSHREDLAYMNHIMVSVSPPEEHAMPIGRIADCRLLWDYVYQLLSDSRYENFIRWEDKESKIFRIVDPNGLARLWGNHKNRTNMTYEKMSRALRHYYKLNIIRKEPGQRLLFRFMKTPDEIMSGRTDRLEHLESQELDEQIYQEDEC
Chain of ELF4 (Q99607 whole entry): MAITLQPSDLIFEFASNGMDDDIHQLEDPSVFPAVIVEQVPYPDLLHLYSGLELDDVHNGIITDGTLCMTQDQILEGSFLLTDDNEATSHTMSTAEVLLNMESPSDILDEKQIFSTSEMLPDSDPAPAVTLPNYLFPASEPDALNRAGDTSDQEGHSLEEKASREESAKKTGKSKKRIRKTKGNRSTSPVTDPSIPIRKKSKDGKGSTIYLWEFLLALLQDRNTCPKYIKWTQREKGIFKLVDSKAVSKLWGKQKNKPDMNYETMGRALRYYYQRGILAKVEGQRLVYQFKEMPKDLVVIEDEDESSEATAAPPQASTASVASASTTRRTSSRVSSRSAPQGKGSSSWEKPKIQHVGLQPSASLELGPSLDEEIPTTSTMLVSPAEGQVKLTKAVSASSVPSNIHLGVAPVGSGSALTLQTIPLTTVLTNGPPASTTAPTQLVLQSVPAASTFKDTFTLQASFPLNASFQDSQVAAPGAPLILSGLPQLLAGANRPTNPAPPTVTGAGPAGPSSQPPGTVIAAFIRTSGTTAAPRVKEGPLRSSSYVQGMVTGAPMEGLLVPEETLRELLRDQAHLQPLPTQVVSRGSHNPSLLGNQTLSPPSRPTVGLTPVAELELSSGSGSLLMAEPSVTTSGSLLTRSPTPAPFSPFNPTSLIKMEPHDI
Chain of SPIB (Q01892 whole entry): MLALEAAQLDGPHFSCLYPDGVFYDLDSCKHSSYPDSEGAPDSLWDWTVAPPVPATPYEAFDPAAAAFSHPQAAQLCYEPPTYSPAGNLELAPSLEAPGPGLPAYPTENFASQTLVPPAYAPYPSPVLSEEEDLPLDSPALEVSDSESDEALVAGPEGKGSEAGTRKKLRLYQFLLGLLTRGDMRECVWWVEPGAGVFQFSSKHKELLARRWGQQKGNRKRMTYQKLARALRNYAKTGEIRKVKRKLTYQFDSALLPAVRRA
Chain of ETV1 (P50549 whole entry): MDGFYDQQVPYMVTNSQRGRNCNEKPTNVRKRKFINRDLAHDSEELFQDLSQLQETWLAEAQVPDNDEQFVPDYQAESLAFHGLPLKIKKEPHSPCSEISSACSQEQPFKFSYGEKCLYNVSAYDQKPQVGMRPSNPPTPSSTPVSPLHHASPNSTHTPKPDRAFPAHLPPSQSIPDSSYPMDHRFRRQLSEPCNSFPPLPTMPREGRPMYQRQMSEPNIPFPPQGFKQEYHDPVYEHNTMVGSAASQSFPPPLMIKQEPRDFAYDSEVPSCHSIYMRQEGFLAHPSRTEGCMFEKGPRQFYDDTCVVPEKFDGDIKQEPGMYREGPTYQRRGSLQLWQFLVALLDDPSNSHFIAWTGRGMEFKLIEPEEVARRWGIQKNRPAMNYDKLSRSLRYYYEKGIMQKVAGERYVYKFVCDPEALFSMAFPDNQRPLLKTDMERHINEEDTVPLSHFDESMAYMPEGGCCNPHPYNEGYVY

With CCCGCG, the binding signal in [1] was 1.02 fold enrichment (6-mer frequency, TF over GST control); in assay [2] it was 1.05 fold enrichment (6-mer frequency, TF over GST control); in assay [3] it was 1.02 fold enrichment (6-mer frequency, TF over GST control); in assay [4] it was 1.11 fold enrichment (6-mer frequency, TF over GST control); in assay [5], 1.05 fold enrichment (6-mer frequency, TF over GST control); in assay [6], 1.03 fold enrichment (6-mer frequency, TF over GST control). The binding signal in [7] was 1.01 fold enrichment (6-mer frequency, TF over GST control).

On to GACGAC, for which the binding signal in assay [1] is 1.01 fold enrichment (6-mer frequency, TF over GST control); in assay [8] it was 1.05 fold enrichment (6-mer frequency, TF over GST control); in [9], 1.06 fold enrichment (6-mer frequency, TF over GST control); in assay [10] it was 1.03 fold enrichment (6-mer frequency, TF over GST control); in assay [11], 1.03 fold enrichment (6-mer frequency, TF over GST control); in assay [12] it was 1.06 fold enrichment (6-mer frequency, TF over GST control). In addition, the binding signal in assay [13] is 1.02 fold enrichment (6-mer frequency, TF over GST control); in assay [14], 1.03 fold enrichment (6-mer frequency, TF over GST control); in [15], 1.08 fold enrichment (6-mer frequency, TF over GST control).
